Screening results: PubChem BioAssay, several laboratories
FAS-TE inh: FAS thioesterase domain inhibitors, primary screen, biochemical, fluorescence intensity, uHTS; Fatty acid synthase (Homo sapiens), P49327; recombinant FAS-TE, OMFH fluorogenic substrate, fluorescence endpoint; inhibition, % at 15 µM; 0.67% of 360,000 active; AID 602261, 2012;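 active = compounds whose normalised, plate-corrected inhibition of enzyme fluorescence in the single-dose primary screen is 50% or more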;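 note: 0% = DMSO with enzyme and 100% = substrate without enzyme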
SMARCA2 activ: SMARCA2 (BRM) function activators, primary screen, cell-based, luminescence, high throughput. MG213 cells, MMTV-luciferase reporter, dexamethasone, overnight. 1% of 370,000 active. activation, % at 9.1 µM; in the data active = activation above about 7.8%;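 note: 0% = vehicle wells and 100% = reference activator wells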
GAA850 FXN act: FXN promoter activators, primary screen, cell-based, luciferase luminescence, HEK293 lucGAA850; activation, % at 6 µM; AID 540364, 2011; 0.56% of 360,000 active; HEK293 lucGAA850 FXN promoter luciferase reporter, 24 h; percent of 10 µM SAHA response;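 active = activation above the average of all compounds screened plus 3 SD, cutoff fixed separately per campaign, cut at about 7.5% in these data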;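 note: 0% = DMSO wells and 100% = 10 µM SAHA wells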
KLK7 zymogen act: proKLK7 zymogen activators, primary screen, biochemical, fluorescence intensity; purified proKLK7, EDANS-DABCYL substrate fluorescence; 100% is mature enzyme control, 0% vehicle; Kallikrein-7 (Homo sapiens), P49862; AID 652039, 2013; 0.9% of 370,000 active; activation, % at 7 µM;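 active = activation above the mean of all tested compounds plus 3 SD, computed per campaign excluding outliers beyond control limits, cut at about 13% in these data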
SMARCA2 conf: SMARCA2 (BRM) function activators, confirmation, cell-based, luminescence, triplicate; shares compounds with SMARCA2 activ; MG213 cells, MMTV-luciferase with dexamethasone, overnight; MG213 cells expressing E1A, Rb sequestered; DMSO wells 0%, reference activator 100%; activation, % at 9.1 µM; 30% of 3,500 active; AID 652260, 2013;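 active = activation above its plate's cutoff, the mean activation of tested wells plus 3 SD, cut at about 7.9% in these data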
GAL4-VP16 Luc: GAL4-VP16 luciferase reporter activation, counter-screen for SMARCA2 (BRM) activator project, cell-based, pG5luc, luminescence, high throughput | shares compounds with SMARCA2 activ | HEK293 GAL4-VP16 pG5luc reporter; scaled: DMSO wells 0%, SAHA wells 100% | activation, % at 9.1 µM | 41% of 3,500 active;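 active = activation above the solvent-only control well mean plus 3 SD, averaged across control plates, cut at about 5.2% in these data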
* marks the source's active call; other numbers are inactive results; . = no result given. In the library only some 2.9% were active in any assay of this set; here they are far more common.

SMILES	FAS-TE inh	SMARCA2 activ	GAA850 FXN act	KLK7 zymogen act	SMARCA2 conf	GAL4-VP16 Luc
COc1ccc(C(=O)C=Cc2ccc3c(c2)OCO3)cc1OC	-2.5	10.2*	2.2	-5.3	11.6*	-0.4
O=C(COc1ccccc1)Nc1cccc(-c2nc3ccccc3[nH]2)c1	-5.8	9.2*	3.2	0.0	5.5	4.1
CC(Oc1ccc(Cl)cc1Cl)C(=O)N(C)c1ccccc1 (centres undefined)	11.6	-1.2	1.2	0.9	.	.
CC(C)CCNC(=O)COc1ccc(N(C)S(=O)(=O)c2ccc(F)cc2)cc1	7.4	-0.8	0.6	-0.6	.	.
COc1cccc(CCOC(=O)c2c(-c3ccsc3)oc3c2C(OC(C)=O)CCC3)c1 (centres undefined)	19.6	4.2	.	-0.8	.	.
Nc1nc(-c2cccnc2)nn1C(=O)CCc1ccccc1	-7.5	-3.7	0.2	0.2	.	.
O/N=C\c1ccc(-c2ccccc2)o1	-6.4	9.5*	4.4	-0.6	6.2	4.8
OCC1OC(n2cnc3c(/C=C(\O)c4ccccc4)ncnc32)C(O)C1O (centres undefined)	-1.1	8.9*	-1.0	-0.1	-1.9	3.5
COc1ccc(C(Nc2cc(C)ccn2)c2ccc3ccc(C)nc3c2O)cc1 (centres undefined)	2.4	10.3*	2.5	0.4	-4.4	-0.3
COc1ccc(/C=C/C(=O)c2ccccc2)c(OC)c1	5.9	7.2	2.5	0.7	.	.
CCN(CC)c1ccc(NC(=O)c2ccc3c(c2)OCO3)cc1	2.5	10.2*	0.5	-0.1	4.0	11.4*
COc1ccc2c(c1)[C@H]1[C@H](CO2)[C@H](c2ccccc2)[C@@]2(C)C(=O)N[C@H](C)C(=O)N12	-8.5	-2.5	2.1	-0.2	.	.
Cc1cccc(N(CC(=O)NCCSCc2ccccc2)S(C)(=O)=O)c1C	3.5	0.2	2.7	-0.8	.	.
CCCCn1nc2cc(C(=O)NC[C@@H]3CCCO3)ccc2c1OCC	-10.4	-0.2	0.7	7.3	.	.
CCOc1cccc(C=Nc2cc(C)cc(C)c2O)c1O	1.3	11.6*	0.3	1.8	5.6	2.4
Cc1ccc2c(c1)sc[n+]2Cc1ccccc1	-4.3	10.1*	10.2*	0.5	3.5	7.8*
Cn1c(N)c(C(=O)Nc2ccc3ccccc3c2)sc1=S	1.5	10.3*	6.6	0.8	4.2	12.0*
CCOc1cccc(/C=N/N=C/c2cccc(OCC)c2O)c1O	-2.5	-0.8	2.2	0.2	.	.
Cc1nc(NC(=O)c2ccc3c(c2)OCO3)ccc1Br	7.0	8.6*	1.0	0.4	5.8	13.8*
COc1ccc(NC(=O)c2oc3ccccc3c2C)cn1	1.2	9.8*	4.1	0.7	9.7*	5.4*
COc1ccc(CN2C(=O)c3ccccc3C2c2nnnn2Cc2ccccc2)cc1 (centres undefined)	-3.3	-5.2	.	0.8	.	.
O=C(/C=C/c1ccc2c(c1)OCCO2)c1ccccc1	2.0	17.4*	5.5	-0.2	10.4*	9.1*
CS(=O)(=O)N1CCN=C1SCc1cccc(F)c1	0.9	0.1	1.4	0.1	.	.
CC[C@]12c3[nH]c4ccccc4c3CCN1C(=O)C(CC(=O)NC/C=C(\C)CCC=C(C)C)C[C@@H]2C(=O)N1CCN(C(=O)C2CC2)CC1 (some centres undefined)	16.4	-1.8	-5.7	-0.5	.	.
Cn1cccc1/C=C1\SC(=Nc2cccc(O)c2)NC1=O	1.1	9.9*	1.8	-0.1	10.5*	10.7*
Cc1ccc(C(=O)N[C@H](C(=O)NC2CCCCCCC2)C(C)C)cc1	-0.7	-2.5	-0.6	-0.1	.	.
COc1ccc(C2=Nn3c(nnc3-c3ccccc3C(F)(F)F)SC2)cc1OC1CCOC1 (centres undefined)	6.4	8.4*	0.2	-0.1	16.1*	5.9*
Cc1cc(-c2ccc(Cl)s2)n[nH]1	-5.8	0.9	2.9	0.2	.	.
Cn1c(CN2CCOCC2)nnc1SCC(=O)NCCc1ccccc1	-4.4	8.2*	-0.4	0.1	1.7	-0.1
CC(=O)NCc1ccc(-c2nc3ccccc3s2)cc1	-2.5	2.8	3.3	-0.7	.	.
